These results are taken from PubChem BioAssay (NCATS).

The structures appear in SMILES notation. The source made the active and inactive calls. Where a call stands in place of a potency, no number is given. Calls come from the whole dose curve; as a rule, active = well fitted inhibition curve with a large enough effect; inconclusive = small, poorly fitted or top-dose-only effect; inactive = flat fitted curve, though single readings scatter.

The test system of this test is Nanoluciferase (engineered Oplophorus gracilirostris luciferase). Put plainly: Primary Nanoluciferase (NLuc) qHTS assay for identification of artifact compounds. (AID 1845222).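 Note: NLuc secreted into diluted conditioned medium of S16 cells.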 As to conditions: NLuc-conditioned medium, Nano-Glo luminescence, 5 min; series mostly up to 54.1 µM. The procedure, abridged: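 S16 cell supernatant NLuc, 1:55; cpds qHTS; 15 min RT dark; Nano-Glo substrate 1:100, 5 min; luminescence; Hill fit of % inhibition.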
On the technique in general: qHTS replaces the single test concentration by a dilution series.
For the compound `C=C1C(OC(C)=O)C(=O)C2C(C)(C)C(OC(C)=O)CCC2(C)C1CC(OC(C)=O)/C(C)=C/COC(C)=O` (configuration not stated), the Potency entry is “inactive”.

With `COC1CC(=O)CCC(C)OC(=O)CC1O` (configuration not stated), the Potency result is “inactive”.

For `C[C@@H](Nc1cc(NS(=O)(=O)N2CCC2)nc(SCc2cccc(F)c2F)n1)[C@@H](O)CO`, the Potency entry is “inactive”.

Turning to `COc1ccc(C[C@H](N)C(=O)N[C@H]2[C@@H](O)[C@H](n3cnc4c(N(C)C)ncnc43)O[C@@H]2CO)cc1`, the Potency entry is “inactive”.

Consider `Cn1c(=O)c2nc(/C=C/c3cccc(Cl)c3)n(C)c2n(C)c1=O`, for which the Potency result was “inactive”.

On to `Clc1ccc2c(c1)C1=NCCN1c1c(-c3noc(C4CC4)n3)ncn1-2`, for which the Potency result is “inactive”.

Turning to `CC(=O)OC[C@@]12[C@H](O)C[C@]3(C)C(=CCC4[C@@]5(C)CC[C@H](O[C@@H]6O[C@H](C(=O)O)[C@@H](O[C@@H]7O[C@H](CO)[C@@H](O)[C@H](O)[C@H]7O)[C@H](O)[C@H]6O[C@@H]6O[C@H](CO)[C@@H](O)[C@H](O)[C@H]6O)[C@](C)(CO)C5CC[C@]43C)[C@@H]1CC(C)(C)[C@@H](OC(C)=O)[C@@H]2O` (some centres not stated), the activity, negative = inhibition is 3.06% [at 11.6 µM] (inactive).

Take `C=C1CCC2C(C)(C)CC(=O)CC2(C)C1CCC(C)CCOC(C)=O` (configuration not stated): the Potency entry was “inactive”.

In the case of `CC(=O)C1CCC2(C)C3=C(CCC12C)C1(C)CCC(=O)C(C)(C)C1CC3` (configuration not stated), the Potency entry was “inactive”.

For the compound `CC(=O)c1c(O)cc2c(c1C)C(=O)CC(O)C2` (configuration not stated), the Potency entry is “inactive”.

Take `CC(C)(C)NCc1cc(Nc2ccnc3cc(Cl)ccc23)c2c(c1O)CCCC2`: the activity, negative = inhibition is 1.02% [at 0.464 µM] (inactive).

Consider `COc1c(C)c(OCC=C(C)C)cc2c1C(=O)NC2=O`, for which the Potency entry is “inactive”.
